# Measured values: PubChem BioAssay (NCATS)
# Records with an inconclusive call do not appear. The source made the active and inactive calls. Unless noted, the call rests on the fitted dose curve; in most records, active means well fitted cell-killing curve with a large enough effect; inconclusive means small, poorly fitted or top-dose-only effect, or effect the other way; inactive means no such curve, though single readings can be large or run the other way.
# Tests used:
# [1] = Quantitative High-Throughput drug screen in 47 multiple myeloma cell lines against the NCATS MIPE library collection: KMS28PE_JCRB cell viability assay (AID 1918983); further: nearly all actives have a fitted effect of over 35% in size
# Method in brief: (§1)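 500 cells/well; MIPE 4.0 drugs pin-transferred; 48 h, 37C, 5% CO2. CellTiter-Glo, 5 min RT, luminescence. Controls: DMSO 100%, media 0%.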
# [2] = Quantitative High-Throughput drug screen in 47 multiple myeloma cell lines against the NCATS MIPE library collection: L363_DSMZ cell viability assay (AID 1918984); further: nearly all actives have a fitted effect of over 40% in size
# Method in brief: as §1
# [3] = Quantitative High-Throughput drug screen in 47 multiple myeloma cell lines against the NCATS MIPE library collection: KMS34_JCRB cell viability assay (AID 1918985); further: nearly all actives have a fitted effect of over 40% in size
# Method in brief: as §1
# [4] = Quantitative High-Throughput drug screen in 47 multiple myeloma cell lines against the NCATS MIPE library collection: OCIMY7_PLB cell viability assay (AID 1918987); further: nearly all actives have a fitted effect of over 65% in size
# Method in brief: as §1
# [5] = Quantitative High-Throughput drug screen in 47 multiple myeloma cell lines against the NCATS MIPE library collection: OCIMY5_PLB cell viability assay (AID 1918988); further: nearly all actives have a fitted effect of over 65% in size
# Method in brief: as §1
# [6] = Quantitative High-Throughput drug screen in 47 multiple myeloma cell lines against the NCATS MIPE library collection: OPM1_PLB cell viability assay (AID 1918989); further: nearly all actives have a fitted effect of over 40% in size
# Method in brief: as §1
# [7] = Quantitative High-Throughput drug screen in 47 multiple myeloma cell lines against the NCATS MIPE library collection: SKMM1_PLB cell viability assay (AID 1919863); conditions: SKMM1 myeloma viability, CellTiter-Glo ATP, 48 h; viability: stronger effect = lower value; further: nearly all actives have a fitted effect of over 35% in size
# Method in brief: as §1
# [8] = Quantitative High-Throughput drug screen in 47 multiple myeloma cell lines against the NCATS MIPE library collection: U266_ATCC cell viability assay (AID 1919864); further: nearly all actives have a fitted effect of over 35% in size
# Method in brief: as §1
# [9] = Quantitative High-Throughput drug screen in 47 multiple myeloma cell lines against the NCATS MIPE library collection: XG6_PLB cell viability assay (AID 1919865); further: nearly all actives have a fitted effect of over 40% in size
# Method in brief: as §1
# [10] = Quantitative High-Throughput drug screen in 47 multiple myeloma cell lines against the NCATS MIPE library collection: XG1_PLB cell viability assay (AID 1919866); further: nearly all actives have a fitted effect of over 35% in size
# Method in brief: as §1
# [11] = Quantitative High-Throughput drug screen in 47 multiple myeloma cell lines against the NCATS MIPE library collection: VP6_DJ cell viability assay (AID 1919867); further: nearly all actives have a fitted effect of over 40% in size
# Method in brief: as §1
# [12] = Quantitative High-Throughput drug screen in 47 multiple myeloma cell lines against the NCATS MIPE library collection: UTMC2_PLB cell viability assay (AID 1919868); conditions: CellTiter-Glo ATP luminescence, 48 h; viability (% of DMSO control): at 45.8 µM (top of the series) unless noted; further: nearly all actives have a fitted effect of over 55% in size
# Method in brief: as §1
# [13] = Quantitative High-Throughput drug screen in 47 multiple myeloma cell lines against the NCATS MIPE library collection: PE2_PLB cell viability assay (AID 1919869); further: nearly all actives have a fitted effect of over 35% in size
# Method in brief: as §1
# [14] = Quantitative High-Throughput drug screen in 47 multiple myeloma cell lines against the NCATS MIPE library collection: RPMI8226_ATCC cell viability assay (AID 1919871); further: nearly all actives have a fitted effect of over 30% in size
# Method in brief: as §1
# [15] = Quantitative High-Throughput drug screen in 47 multiple myeloma cell lines against the NCATS MIPE library collection: OPM2_DSMZ cell viability assay (AID 1919872); further: nearly all actives have a fitted effect of over 30% in size
# Method in brief: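 We plated 500 myeloma cells per well, pinned in MIPE 4.0 compounds, and incubated for 48 hours at 37C. ATP was then quantified with CellTiter-Glo, with DMSO and media-only wells defining 100% and 0%.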
# [16] = Quantitative High-Throughput drug screen in 47 multiple myeloma cell lines against the NCATS MIPE library collection: KMS28BM_JCRB cell viability assay (AID 1919874); further: nearly all actives have a fitted effect of over 35% in size
# Method in brief: as §1
# [17] = qHTS for identification of novel therapeutic agents for treatment of microphthalmiaassociated transcription factor (MiT) renal cell carcinoma (RCC) (AID 1963991; calls by dose curve;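 on z-score: curves scaled with 100% = DMSO viability and 0% = empty wells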); conditions: CellTiter-Glo, 48 h; for Potency: active = Z-AUC below -0.8 in all three lines; for z-score: stronger effect = lower value
# Method in brief: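 UOK109/UOK124/UOK145 (TFE3 fusions, three partners); 500 cells/well; MIPE v4.0, 1912 cpds, 11 conc.; 48 h, 37 C; CellTiter-Glo, 15 min RT; lum. Norm.: DMSO 100%, empty 0%.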
# [18] = Quantitative High-Throughput drug screen in 47 multiple myeloma cell lines against the NCATS MIPE library collection: PCM6_Riken cell viability assay (AID 1919870); further: nearly all actives have a fitted effect of over 30% in size
# Method in brief: as §1
# [19] = Quantitative High-Throughput drug screen in 47 multiple myeloma cell lines against the NCATS MIPE library collection: KMS11_JCRBsus cell viability assay (AID 1919873); further: nearly all actives have a fitted effect of over 50% in size
# Method in brief: as §1
# [20] = qHTS drug screen for cell cycle checkpoint inhibitors in PARPi-resistant BRCA-mutant ovarian cancer cell lines. (AID 1963452; calls by dose curve); conditions: PEO1/OlaR viability, CellTiter-Glo luminescence, 96 h; for Z-AUC: stronger effect = lower value
# Method in brief: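 PEO1, PEO4 and PEO1/OlaR ovarian cancer cells, 600 per well, exposed 96 h at 37C to a dilution series. Viability read by CellTiter-Glo luminescence, normalized to DMSO and empty wells; activity summarized as Z-AUC.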
# [21] = TFE3-RCC UOK109 viability, measured here: UOK109 Z-AUC
# [22] = TFE3-RCC viability, measured here: UOK124 Z-AUC
# [23] = TFE3-RCC viability, measured here: UOK145 Z-AUC
# [24] = measured here: PEO1 parental Z-AUC
# Potency means the concentration at half of the fitted maximal effect.
compound,measurement,setting,value
CC=C1NC(=O)[C@H]2CSSCCC=C[C@H](CC(=O)N[C@H](C(C)C)C(=O)N2)OC(=O)[C@H](C(C)C)NC1=O,Potency,[1],20.9 nM (active)
same,Potency,[2],6.6 nM (active)
same,Potency,[3],26.4 nM (active)
same,Potency,[4],59 nM (active)
same,Potency,[5],6.6 nM (active)
same,Potency,[6],13.2 nM (active)
same,Potency,[7],41.8 nM (active)
same,Potency,[8],37.2 nM (active)
same,Potency,[9],23.5 nM (active)
same,Potency,[10],26.4 nM (active)
same,Potency,[11],1 nM (active)
same,Potency,[12],33.2 nM (active)
same,Potency,[13],59 nM (active)
same,Potency,[14],26.4 nM (active)
same,Potency,[15],29.6 nM (active)
same,Potency,[16],16.6 nM (active)
same,Potency,[17]; TFE3-RCC UOK109 viability,33.2 nM (active)
same,z-score,[17]; [21],-2.23
same,z-score,[17]; [22],-4.08
same,z-score,[17]; [23],-2.33
COCCOc1ccc2c(c1)ncn2-c1ccc2cccc(N3CCC(N)CC3)c2n1,Potency,[1],13200 nM (active)
same,Potency,[2],187 nM (active)
same,Potency,[3],372 nM (active)
same,Potency,[4],469 nM (active)
same,Potency,[5],235 nM (active)
same,Potency,[6],93.5 nM (active)
same,Potency,[7],23500 nM (active)
same,Potency,[8],8330 nM (active)
same,Potency,[9],372 nM (active)
same,Potency,[10],132 nM (active)
same,Potency,[13],372 nM (active)
same,Potency,[18],1050 nM (active)
same,Potency,[14],26400 nM (active)
same,Potency,[15],1870 nM (active)
same,Potency,[19],5260 nM (active)
same,Z-AUC,[20],0.074 (inactive)
same,Z-AUC,[20]; [24],0.935
same,Z-AUC,[20]; measured here: PEO4 Z-AUC,0.806
NC(=O)Nc1cc(-c2cccc(F)c2)sc1C(=O)N[C@H]1CCCNC1,Potency,[1],2640 nM (active)
same,Potency,[2],16.6 nM (active)
same,Potency,[3],93.5 nM (active)
same,Potency,[4],264 nM (active)
same,Potency,[5],74.3 nM (active)
same,Potency,[6],296 nM (active)
same,Potency,[7],7430 nM (active)
same,Potency,[8],5900 nM (active)
same,Potency,[9],83.3 nM (active)
same,Potency,[10],187 nM (active)
same,Potency,[11],166 nM (active)
same,Potency,[13],469 nM (active)
same,Potency,[18],4690 nM (active)
same,Potency,[15],2640 nM (active)
same,Potency,[19],526 nM (active)
same,Potency,[20],110 nM (active)
same,Z-AUC,[20]; [24],-1.9
same,Z-AUC,[20]; measured here: PEO4 Z-AUC,-1.5
same,Potency,[17]; TFE3-RCC UOK109 viability,935 nM (active)
same,z-score,[17]; [21],-1.42
same,z-score,[17]; [22],-1.69
same,z-score,[17]; [23],-1.85
C=CC(=O)Nc1cccc(Oc2nc(Nc3ccc(N4CCN(C)CC4)cc3)ncc2Cl)c1,Potency,[1],18700 nM (active)
same,Potency,[2],5260 nM (active)
same,Potency,[3],9350 nM (active)
same,Potency,[4],209 nM (active)
same,Potency,[5],3320 nM (active)
same,Potency,[6],1050 nM (active)
same,Potency,[7],18700 nM (active)
same,Potency,[9],1180 nM (active)
same,Potency,[10],13200 nM (active)
same,Potency,[11],5900 nM (active)
same,Potency,[13],5900 nM (active)
same,Potency,[18],16600 nM (active)
same,Potency,[14],14800 nM (active)
same,Potency,[15],11800 nM (active)
same,Potency,[19],1050 nM (active)
same,Potency,[16],14800 nM (active)
same,Z-AUC,[20],-0.847 (inactive)
same,Z-AUC,[20]; [24],-0.559
same,Z-AUC,[20]; measured here: PEO4 Z-AUC,-0.604
same,Potency,[17]; TFE3-RCC UOK109 viability,833 nM (active)
same,z-score,[17]; [21],-2.72
same,z-score,[17]; [22],-0.851
same,z-score,[17]; [23],-2.36
c1nc2nc(Nc3ccc(N4CCOCC4)cc3)nc(NC3CCCCC3)c2[nH]1,Potency,[1],16600 nM (active)
same,Potency,[2],5260 nM (active)
same,Potency,[3],5260 nM (active)
same,Potency,[4],3320 nM (active)
same,Potency,[5],18700 nM (active)
same,Potency,[6],4690 nM (active)
same,Potency,[8],16600 nM (active)
same,Potency,[9],2090 nM (active)
same,Potency,[10],1480 nM (active)
same,Potency,[11],3320 nM (active)
same,Potency,[12],2640 nM (active)
same,Potency,[13],3720 nM (active)
same,Potency,[18],5900 nM (active)
same,Potency,[14],11800 nM (active)
same,Potency,[15],11800 nM (active)
same,Potency,[19],5260 nM (active)
same,Potency,[16],4180 nM (active)
same,Z-AUC,[20],-0.117 (inactive)
same,Z-AUC,[20]; [24],0.016
same,Z-AUC,[20]; measured here: PEO4 Z-AUC,-0.143
O=C(c1ccc(Nc2nccc(-c3cc4ccccc4s3)n2)cc1)N1CCC(N2CCCC2)CC1,Potency,[1],16600 nM (active)
same,Potency,[2],1480 nM (active)
same,Potency,[3],11800 nM (active)
same,Potency,[4],2350 nM (active)
same,Potency,[5],8330 nM (active)
same,Potency,[8],14800 nM (active)
same,Potency,[9],1870 nM (active)
same,Potency,[10],4690 nM (active)
same,Potency,[11],3320 nM (active)
same,Potency,[13],7430 nM (active)
same,Potency,[18],1870 nM (active)
same,Potency,[14],20900 nM (active)
same,Potency,[15],20900 nM (active)
same,Potency,[16],9350 nM (active)
same,Z-AUC,[20],0.507 (inactive)
same,Z-AUC,[20]; [24],0.645
same,Z-AUC,[20]; measured here: PEO4 Z-AUC,0.0416
Nc1ccccc1NC(=O)c1ccc(CNC(=O)OCc2cccnc2)cc1,Potency,[1],2350 nM (active)
same,Potency,[2],418 nM (active)
same,Potency,[3],935 nM (active)
same,Potency,[4],1660 nM (active)
same,Potency,[5],1320 nM (active)
same,Potency,[6],743 nM (active)
same,Potency,[8],5900 nM (active)
same,Potency,[9],2350 nM (active)
same,Potency,[10],1660 nM (active)
same,Potency,[11],743 nM (active)
same,Potency,[12],1320 nM (active)
same,Potency,[13],1660 nM (active)
same,Potency,[18],1660 nM (active)
same,Potency,[14],3320 nM (active)
same,Potency,[15],2090 nM (active)
same,Potency,[19],1870 nM (active)
same,Potency,[16],1050 nM (active)
same,Z-AUC,[20],-0.769 (inactive)
same,Z-AUC,[20]; [24],-1.32
same,Z-AUC,[20]; measured here: PEO4 Z-AUC,-1.54
COc1cc2ncnc(Nc3ccc(F)c(Cl)c3)c2cc1NC(=O)C=CCN1CCCCC1,Potency,[1],23500 nM (active)
same,Potency,[2],2350 nM (active)
same,Potency,[3],26400 nM (active)
same,Potency,[4],1320 nM (active)
same,Potency,[5],16600 nM (active)
same,Potency,[6],7430 nM (active)
same,Potency,[7],20900 nM (active)
same,Potency,[9],4180 nM (active)
same,Potency,[10],4180 nM (active)
same,Potency,[11],5900 nM (active)
same,Potency,[13],6620 nM (active)
same,Potency,[14],18700 nM (active)
same,Potency,[19],8330 nM (active)
same,Potency,[16],6620 nM (active)
